Screen size: about 39,000 compounds; about 3,300 (8.5%) were called active. What follows is part of a selection rich in actives, with near analogues and random picks from the rest.
These compounds were tested on HepG2 (assay: cytotoxicity call (relative viability < 0.9)). Settings: 10 µM.

Row | Structure (SMILES) | cytotoxicity call
1 | C[C@H](CO)N1C[C@H](C)[C@@H](CN(C)S(=O)(=O)c2cccs2)Oc2ccc(NC(=O)Cn3cnnn3)cc2CC1=O | inactive
2 | COc1cc(C=CC(=O)O)cc(OC)c1O | inactive
3 | C[C@H]1CN([C@@H](C)CO)C(=O)c2cc(NC(=O)CCN3CCOCC3)ccc2O[C@@H]1CN(C)CC1CCCCC1 | inactive
4 | CC(C=CC1(O)C(C)=CC(=O)CC1(C)C)=CC(=O)O (mixture of isomers) [ABSCISIC ACID (cis,trans; +/-) ] | inactive
5 | C[C@H]1CN([C@@H](C)CO)C(=O)c2cc(NC(=O)CCCCCC(=O)Nc3ccccc3N)ccc2O[C@@H]1CN(C)C(=O)Nc1ccc(C(F)(F)F)cc1 | inactive
6 | Cc1ccc(S(=O)(=O)Nc2ccc3c(c2)CC(=O)N([C@@H](C)CO)C[C@@H](C)[C@H](CN(C)Cc2ccc(-c4ccccc4)cc2)O3)cc1 | inactive
7 | C[C@H](CO)N1C[C@H](C)[C@H](CN(C)Cc2ccc(Cl)c(Cl)c2)Oc2ccc(NC(=O)Nc3ccc(F)cc3)cc2C1=O | active
8 | COCC(=O)N1CC[C@@H]2N(S(C)(=O)=O)CC[C@@]2(C(=O)N2CCOCC2)CC1 | inactive
9 | COc1ccc(S(=O)(=O)Nc2ccc3c(c2)C(=O)N([C@H](C)CO)C[C@H](C)[C@H](CN(C)C(=O)Nc2ccc(C(F)(F)F)cc2)OCCCC[C@H](C)O3)cc1 | inactive
10 | C[C@H](CO)N1C[C@H](C)[C@@H](CN(C)Cc2ccc(-c3ccccc3)cc2)Oc2ccc(NS(=O)(=O)c3ccc(F)cc3)cc2CC1=O | active
11 | C[C@@H]1CN([C@H](C)CO)C(=O)c2cc(-c3cccc(C(=O)N(C)C)c3)cnc2O[C@H]1CN(C)S(=O)(=O)c1cccc(F)c1 | inactive
12 | CC(C)=C[C@H]1[C@@H](c2nc3ccc(Br)cc3[nH]2)C1(C)C | inactive
13 | C[C@@H]1CN([C@@H](C)CO)C(=O)Cc2cc(NC(=O)Nc3ccc4c(c3)OCO4)ccc2O[C@H]1CN(C)Cc1ccc(C(=O)Nc2ccccc2N)cc1 | inactive
14 | COc1ccc(CN(C)C[C@H]2OCCCC[C@H](C)Oc3ccc(NS(=O)(=O)c4ccc(Cl)cc4)cc3C(=O)N([C@@H](C)CO)C[C@@H]2C)cc1 | inactive
15 | COc1ccccc1C#Cc1ccc2c(c1)O[C@H](CN(C)Cc1cccnc1)[C@@H](C)CN([C@H](C)CO)S2(=O)=O | active
16 | C[C@H](CO)N1C[C@H](C)[C@@H](CN(C)C(=O)Nc2ccc(C(F)(F)F)cc2)OCCCC[C@H](C)Oc2ccc(NC(=O)Nc3ccc(F)cc3)cc2C1=O | inactive
17 | COc1ccc(C#Cc2ccc([C@H]3[C@@H](CO)N4CCCCN(S(=O)(=O)c5cn(C)cn5)C[C@H]34)cc2)cc1 | inactive
18 | C[C@@H]1CN([C@@H](C)CO)C(=O)c2cc(NC(=O)Nc3ccccc3)ccc2O[C@@H](C)CCCCO[C@@H]1CN(C)CC1CCCCC1 | active
19 | O=C(C[C@H]1C[C@H]2c3cc(NC(=O)c4ccc5c(c4)OCO5)ccc3O[C@H]2[C@H](CO)O1)NCc1cccnc1 | inactive
20 | CC(=O)N1CCC(C(=O)N2CCC(n3cc(C(C)(C)N)nn3)CC2)CC1 | inactive

Row | Structure (SMILES) | cytotoxicity call
21 | CCCN(C)C[C@@H]1OCCCC[C@@H](C)Oc2ccc(NS(=O)(=O)c3ccc(Cl)cc3)cc2C(=O)N([C@H](C)CO)C[C@@H]1C | inactive
22 | C[C@@H]1CN([C@@H](C)CO)C(=O)c2cc(NC(=O)Nc3ccc(F)cc3)ccc2O[C@@H](C)CCCCO[C@H]1CN(C)CC1CC1 | inactive
23 | C[C@H](CO)N1C[C@H](C)[C@@H](CN(C)C(=O)Nc2ccc(C(F)(F)F)cc2)Oc2ccc(NC(=O)CCCCCC(=O)Nc3ccccc3N)cc2C1=O | inactive
24 | C[C@@H]1CN([C@H](C)CO)C(=O)c2cc(NC(=O)c3ccncc3)ccc2O[C@H]1CN(C)Cc1ccc2c(c1)OCO2 | inactive
25 | Cc1ccc(S(=O)(=O)N(C)C[C@@H]2Oc3ccc(NS(=O)(=O)c4ccc(F)cc4)cc3CC(=O)N([C@H](C)CO)C[C@H]2C)cc1 | inactive
26 | C[C@@H]1CN([C@@H](C)CO)C(=O)c2cc(NC(=O)CCCN(C)C)ccc2O[C@H]1CN(C)C(=O)Nc1ccc2c(c1)OCO2 | inactive
27 | COc1ccc(NC(=O)N(C)C[C@@H]2OCCCC[C@@H](C)Oc3ccc(NC(=O)C4CCCCC4)cc3C(=O)N([C@@H](C)CO)C[C@@H]2C)cc1 | inactive
28 | C[C@H](CO)N1C[C@H](C)[C@@H](CN(C)C(=O)C2CCCCC2)OCCCC[C@H](C)Oc2ccc(NC(=O)Nc3ccccc3)cc2C1=O | inactive
29 | CN(Cc1ccc(C(C)(C)C)cc1)Cc1cccc2ccccc12 | inactive
30 | O=C(/C=C/c1ccc(O)c(O)c1)O[C@@H]1C[C@](O)(C(=O)O)C[C@@H](O)[C@H]1O | inactive
31 | C[C@@H]1CN([C@@H](C)CO)C(=O)Cc2cc(NS(=O)(=O)c3cn(C)cn3)ccc2O[C@@H]1CN(C)Cc1ccc(C(=O)Nc2ccccc2N)cc1 | inactive
32 | CCCOC(=S)N[C@H]1OC[C@@H](O)[C@@H](O)[C@@H]1O | inactive
33 | C[C@@H]1CN([C@H](C)CO)C(=O)c2cccc(NC(=O)c3nc4ccccc4s3)c2O[C@@H]1CN(C)Cc1ccc(C(=O)Nc2ccccc2N)cc1 | inactive
34 | Cc1noc(C)c1NC(=O)Nc1ccc2c(c1)C(=O)N([C@@H](C)CO)C[C@@H](C)[C@H](CN(C)Cc1ccc(Cl)c(Cl)c1)O2 | inactive
35 | O=C(Cc1ccncc1)Nc1ccc2c(c1)[C@H]1C[C@H](CC(=O)N3CCc4ccccc4C3)O[C@@H](CO)[C@H]1O2 | inactive
36 | C[C@@H]1CCCCO[C@H](CN(C)Cc2ccc(Cl)c(Cl)c2)[C@@H](C)CN([C@@H](C)CO)C(=O)c2cc(NC(=O)Nc3ccccc3)ccc2O1 | inactive
37 | CC(C)NC(=O)Nc1ccc2c(c1)CC(=O)N([C@H](C)CO)C[C@H](C)[C@@H](CN(C)Cc1ccc(-c3ccccc3)cc1)O2 | inactive
38 | CC(C)NC(=O)N(C)C[C@@H]1Oc2c(NC(=O)NC3CCCCC3)cccc2C(=O)N([C@H](C)CO)C[C@H]1C | inactive
39 | C[C@@H]1CCCCO[C@@H](CN(C)C(=O)Nc2cccc3ccccc23)[C@H](C)CN([C@@H](C)CO)C(=O)c2cc(NS(=O)(=O)c3ccc(F)cc3)ccc2O1 | inactive
40 | Cc1cc(C)c2c(c1)NC(=O)C[C@H]2c1cccc(Cl)c1Cl | active

Row | Structure (SMILES) | cytotoxicity call
41 | C[C@H](CO)N1C[C@H](C)[C@@H](CN(C)C(=O)Nc2ccc3c(c2)OCO3)OCCCC[C@H](C)Oc2ccc(NC(=O)CCC(F)(F)F)cc2C1=O | inactive
42 | Cc1cccnc1[C@@H](NC(=O)C1CCN(Cc2ccc(Oc3ccccc3)cc2)CC1)c1ccc(F)cc1 | inactive
43 | C[C@@H]1CCCCO[C@@H](CN(C)S(=O)(=O)c2cccs2)[C@H](C)CN([C@H](C)CO)C(=O)c2cc(NC(=O)Cc3ccccc3)ccc2O1 | active
44 | C[C@@H]1CCCCO[C@@H](CN(C)Cc2ccc(C(F)(F)F)cc2)[C@H](C)CN([C@@H](C)CO)C(=O)c2cc(NC(=O)NC3CCCCC3)ccc2O1 | active
45 | COc1ccc(NC(=O)[C@H]2[C@@H](c3ccc(C)cc3)CC(=O)N2C(=O)OCc2ccccc2)c2ncccc12 | active
46 | C[C@@H]1CCCCO[C@H](CN(C)C(=O)C2CCCCC2)[C@H](C)CN([C@H](C)CO)C(=O)c2cc(NS(=O)(=O)c3ccc(F)cc3)ccc2O1 | inactive
47 | COCC(=O)N(C)C[C@@H]1Oc2cc(-c3ccc(C#N)cc3)ccc2S(=O)(=O)N([C@H](C)CO)C[C@@H]1C | inactive
48 | C[C@@H]1CCCCO[C@@H](CN(C)Cc2ccc(C(F)(F)F)cc2)[C@H](C)CN([C@H](C)CO)C(=O)c2cc(NC(=O)Nc3ccc4c(c3)OCO4)ccc2O1 | active
49 | C[C@@H]1CN([C@@H](C)CO)C(=O)c2cc(NC(=O)NC3CCCCC3)ccc2O[C@@H](C)CCCCO[C@@H]1CN(C)Cc1ccc(C(F)(F)F)cc1 | inactive
50 | CCC(=O)O[C@H]1[C@@H]2CC3=C4CC(=O)O[C@@H](c5ccoc5)[C@]4(C)CC[C@@H]3[C@@](C)(C2=O)[C@@H](CC(=O)OC)C1(C)C | inactive
51 | C[C@@H]1CN([C@@H](C)CO)C(=O)c2cc(NS(=O)(=O)c3ccc(Cl)cc3)ccc2O[C@H]1CN(C)Cc1ccc(Oc2ccccc2)cc1 | inactive
52 | COc1ccc([Si](C)(C)[C@@H]2[C@@H](CCO)O[C@]3(C(=O)N(Cc4ccc(N5C(=O)c6ccccc6Oc6ccccc65)cc4)c4ccccc43)[C@H]2C)cc1 | active
53 | C[C@H]1CN([C@@H](C)CO)S(=O)(=O)c2ccc(C#CC(C)(C)O)cc2O[C@H]1CN(C)Cc1ccccc1 | inactive
54 | NC(=O)Cn1c(=O)c2ccccc2n(CC(N)=O)c1=O | inactive
55 | C[C@H](CO)N1C[C@H](C)[C@@H](CN(C)Cc2ccc(C(=O)Nc3ccccc3N)cc2)Oc2ccc(NC(=O)Nc3ccc(F)cc3)cc2C1=O | inactive
56 | C[C@H](CO)N1C[C@H](C)[C@@H](CN(C)S(=O)(=O)c2cn(C)cn2)Oc2c(NC(=O)Nc3ccccc3)cccc2C1=O | inactive
57 | CC(C)NC(=O)Nc1ccc2c(c1)C(=O)N([C@@H](C)CO)C[C@H](C)[C@@H](CN(C)Cc1ccc(C(F)(F)F)cc1)OCCCC[C@@H](C)O2 | active
58 | Cc1noc(C)c1S(=O)(=O)N(C)C[C@@H]1Oc2ccc(NS(=O)(=O)c3ccccc3)cc2C(=O)N([C@H](C)CO)C[C@@H]1C | inactive
59 | C[C@@H]1CN([C@@H](C)CO)C(=O)Cc2cc(NC(=O)Nc3ccc4c(c3)OCO4)ccc2O[C@H]1CN(C)C(=O)Nc1ccc(C(F)(F)F)cc1 | inactive

— the antibiotic and cytotoxicity screens of Wong et al. (2023)
